Experimental data from PubChem BioAssay AID434970 (Sanford-Burnham Center for Chemical Genomics, 2010).
In all, about 11,000 compounds went through this assay and about 310 (2.8%) were called active. No stated cut-off is given here; in the data, active means activity change below about -85%; inactive means the rest. The sample as a whole holds a higher share of actives than the screen did.

Test system: intestinal alkaline phosphatase [Mus musculus]
Assay: mouse intestinal phosphatase enzyme activation – biochemical, luminescence, single concentration, confirmation (AID 434970)
Details: purified mouse IAP, CDP-Star luminescence, 30 min, at 10 µM; activation factor: measured here: IAP activation factor, stronger effect = higher value; activity change, negative = activation: stronger effect = lower value

SMILES | activation factor | activity change, negative = activation
Cc1onc(-c2ccccc2)c1C(=O)NCc1cccs1 | 1.01 | -0.85% (inactive)
COc1ccc(OC)c(S(=O)(=O)n2nc(C)cc2C)c1 | 1.08 | -7.9% (inactive)
O=C(Nc1ccccc1Cl)C1CCN(Cc2cnn(-c3ccccc3)c2-n2cccc2)CC1 | 1.02 | -1.6% (inactive)
Cc1ccc(NC(=S)NCc2ccccc2)cc1S(=O)(=O)N1CCCCC1 | 2.87 | -187% (active)
COc1ccc(NC(=O)C2CCN(c3nnnn3-c3ccccc3)CC2)cc1 | 0.976 | 2.45% (inactive)
COCCn1c(-c2cc(OC)c(OC)c(OC)c2)nc2oc3ccccc3c(=O)c2c1=O | 0.931 | 6.9% (inactive)
CCOC(=O)c1ccc(NC(=O)c2ccc3c(c2)OCO3)cc1 | 0.959 | 4.1% (inactive)
CC(/C=N/n1cnnc1)=C\c1ccccc1 | 1.02 | -1.9% (inactive)
CC(Sc1nnc(-c2ccco2)o1)C(=O)Nc1ccc(OC(F)F)cc1 (stereo not given) | 0.893 | 10.7% (inactive)
O=C(Oc1cccc(NC(=O)c2ccco2)c1)c1ccc(Br)c(S(=O)(=O)N2CCCCC2)c1 | 0.907 | 9.3% (inactive)
O=C(NNc1cccc(Cl)n1)Nc1ccccc1 | 0.964 | 3.55% (inactive)
Cc1cc(NC(=O)Cn2c(=O)c3c(ncn3CC(C)C)n(Cc3ccccc3)c2=O)no1 | 1.09 | -9.3% (inactive)
COC(=O)c1cccc(NC(=O)Nc2ccc(Cl)c(Cl)c2)c1 | 1.89 | -88.6% (inactive)
Cc1cc(NC(=O)C2CCN(S(=O)(=O)c3cnc[nH]3)CC2)ccc1Br | 0.935 | 6.5% (inactive)
COc1ccc(CNC(=O)NCc2ccc(OC)c(OC)c2)cc1OC | 1.09 | -9% (inactive)
COCc1c(C)cc(C)c(/C=N/O)c1C | 0.951 | 4.9% (inactive)
O=C(NN1C(=O)CSC1=S)C(=O)NN1C(=O)CSC1=S | 0.0825 | 91.8% (inactive)
COc1ccc(C2=NOC(Cn3nc(-c4ccccc4)cc3C(=O)NCc3ccc(C)cc3)C2)cc1 (stereo not given) | 1.57 | -57.5% (inactive)
COc1ccc(Cl)cc1C(=O)NCc1cnn(C)c1C | 0.932 | 6.75% (inactive)
O=C(CSc1nnc(C2CC2)n1Cc1ccccc1)NCc1ccccc1 | 1.05 | -5% (inactive)
O=C(NCCN1CCN(Cc2ccccc2)CC1)Nc1cc(Cl)cc(Cl)c1 | 1.43 | -42.5% (inactive)
CCOC(=O)c1cnn(-c2ccc(Cl)cc2)c1C1CCN(C(=O)OC(C)(C)C)CC1 | 1.12 | -12.1% (inactive)
S=C(NCCNCc1ccccc1)NC1CCCCC1 | 1.18 | -18% (inactive)
CC1(C)CC(=O)C2=C(C1)N=c1s/c(=C/c3ccc(F)c(F)c3)c(=O)n1C2c1ccc(F)cc1 (stereo not given) | 0.856 | 14.4% (inactive)

SMILES | activation factor | activity change, negative = activation
Cc1cccc(CCNC(=O)CCc2c(C)nc3ncnn3c2C)c1 | 0.906 | 9.35% (inactive)
Cc1cccc(NC(=O)NCCCCc2ccccc2)c1 | 2.38 | -138% (active)
O=C(Nc1scc(-c2ccccc2)c1C(=O)O)c1ccco1 | 0.964 | 3.6% (inactive)
CCOC(=O)c1ccc(N2CCN(c3ccccc3F)CC2)c(NC(=O)Nc2ccccc2)c1 | 3.14 | -214% (active)
Cc1ccc(NC2=NC(C(=O)Nc3ccc(C)c(C)c3)CC(=O)N2)cc1 (stereo not given) | 0.958 | 4.15% (inactive)
C[C@H](CO)N1C[C@H](C)[C@@H](CN(C)S(=O)(=O)c2ccc(F)cc2)Oc2ccc(NC(=O)Nc3ccccc3)cc2C1=O | 1.91 | -91.2% (inactive)
CC(Oc1ccc(Br)cc1)C(=O)N1CCc2ccccc21 (stereo not given) | 1.16 | -16.1% (inactive)
CCS(=O)(=O)n1nc(-c2ccccc2)nc1N | 0.926 | 7.4% (inactive)
COc1ccccc1CNC(=O)Cn1cccc1 | 0.944 | 5.65% (inactive)
CCOC(=O)C1(CC)NC(c2ccco2)C2C(=O)N(c3ccc(C)cc3)C(=O)C21 (stereo not given) | 1.05 | -4.65% (inactive)
O=C1Nc2ccccc2C(O)(C(=O)NC2CC2)N1c1ccc(Cl)c(Cl)c1 (stereo not given) | 0.911 | 8.85% (inactive)
CCOC(=O)c1c(C)[nH]c(C)c1C(=O)CSc1nnc(-c2ccco2)n1Cc1ccccc1 | 1.03 | -3.25% (inactive)
CCCOc1ccc(Oc2cc(C)nc(SC)n2)nn1 | 1.01 | -1% (inactive)
CCCCNc1nc2c(c(=O)n(C)c(=O)n2C)n1Cc1cccc(OC)c1 | 1.04 | -4.2% (inactive)
Cn1c(=O)c2c(nc(NC3CCCCC3)n2CC(=O)C23CC4CC(CC(C4)C2)C3)n(C)c1=O | 5.65 | -465% (active)
O=C(Cn1c(-c2ccccc2Cl)nc2ccccc21)Nc1cccc(Cl)c1 | 2.51 | -151% (active)
O=C(NCC(=O)N(CC1CCCO1)C1(C(=O)NC2CCCC2)CCCCC1)c1ccccc1 (stereo not given) | 1.03 | -3.2% (inactive)
CCOC(=O)c1ccc(N2CCN(c3ccc(F)cc3)CC2)c(NC(=O)Nc2cccc(OC)c2)c1 | 1.55 | -55% (inactive)
FC(F)(F)c1cccc(NC(=S)NCC2COc3ccccc3O2)c1 (stereo not given) | 1.43 | -42.8% (inactive)
CCCC1(C(=O)OCC)NC(c2cc(OC)c(OC)c(OC)c2)C2C(=O)N(CC)C(=O)C21 (stereo not given) | 0.957 | 4.35% (inactive)
CCOC(=O)c1c(C)[nH]c(O)c1C=Nc1ccc(C(F)(F)F)cc1 | 0.846 | 15.4% (inactive)
Cn1nc(OC(=O)Nc2cccc(Cl)c2)cc1C(F)(F)F | 2.51 | -151% (active)
O=C(Nc1ccc(F)cc1)Nc1cc(OCC(F)(F)F)cc(OCC(F)(F)F)c1 | 2.11 | -111% (active)
CCOC(=O)N1CCC(NC(=O)C2CCC(Cn3c(=O)[nH]c4ccccc4c3=O)CC2)CC1 (stereo not given) | 0.908 | 9.15% (inactive)

SMILES | activation factor | activity change, negative = activation
CSc1nc(Oc2ccc(=O)n(C)n2)nc(N(C)C)n1 | 1.07 | -6.65% (inactive)
CCc1ccc(NC(=O)Nc2ccc3c(c2)N(C)C(=O)CS3)cc1 | 2.14 | -114% (active)
CCc1ccc(NC(=O)NC2CCCCCCC2)cc1 | 3.13 | -213% (active)
CC(=O)Cc1nsc(NC(=O)c2ccc(-c3cccc(C(F)(F)F)c3)o2)n1 | 0.948 | 5.2% (inactive)
O=C(Nc1cccc(-c2cccc(Cl)c2)c1)C1CCN(CC2CCOC2)CC1 (stereo not given) | 2.32 | -132% (active)
C[C@H](CO)N1C[C@H](C)[C@@H](CN(C)C(=O)Nc2ccccc2)Oc2ccc(NC(=O)Nc3ccc4c(c3)OCO4)cc2C1=O | 2.17 | -117% (active)
O=C1CCCCCN1Cc1nnc(SCc2nc3ccccc3s2)n1-c1ccccn1 | 0.923 | 7.7% (inactive)
CC1(C)Cc2noc(N)c2C(C)(C)N1OC(=O)c1cccs1 | 1.04 | -3.75% (inactive)
FC(F)(F)c1cccc(NC(=S)NCc2ccccc2)c1 | 1.69 | -69.2% (inactive)
COc1cccc(OCC(=O)Nc2ccccc2NC(C)=O)c1 | 1.08 | -8.25% (inactive)
CN(C(=O)C1CCOC1)c1nnc(-c2ccncc2)s1 (stereo not given) | 0.913 | 8.65% (inactive)
CCOc1ccc2nc(NC(=O)Nc3ccccc3)sc2c1 | 1.04 | -3.8% (inactive)
O=C(Nc1ccccc1)NC1CC2CCC(C1)N2Cc1nnnn1Cc1ccc2c(c1)OCO2 (stereo not given) | 2.23 | -123% (active)
COc1ccc(CCNC(=O)CC2COc3ccccc3O2)cc1OC (stereo not given) | 1.06 | -5.55% (inactive)
C[C@H](CO)N1C[C@H](C)[C@@H](CN(C)S(=O)(=O)c2ccccc2)Oc2ccc(NC(=O)Nc3ccccc3)cc2C1=O | 2.62 | -162% (active)
Cc1cccc(Cn2cnc3c(NS(C)(=O)=O)c(C)c(C)cc32)c1 | 1.13 | -12.6% (inactive)
CCc1cccc(CC)c1NC(=O)CSc1nc2ccc(N3C(=O)C4C5C=CC(C5)C4C3=O)cc2s1 (stereo not given) | 0.959 | 4.1% (inactive)
CCOC(=O)c1sc(NC(=O)Nc2ccccc2Cl)cc1C | 1.89 | -89.1% (inactive)
CCN(CC)c1ccc(S(=O)(=O)N2CCOCC2)cc1NC(=O)Nc1ccccc1 | 2.53 | -153% (active)
Cc1ccc(NC(=S)NC2CCCCC2)cc1S(=O)(=O)N(C)C | 1.3 | -29.9% (inactive)
COc1cc(OC)c2c(-c3ccccc3)cc(=O)oc2c1C(CCN1CCOCC1)c1ccc2c(c1)OCO2 (stereo not given) | 0.932 | 6.8% (inactive)
COc1cc(OC)c2c(-c3ccccc3)cc(=O)oc2c1C(CCN1CCOCC1)c1ccc(N(C)C)cc1 (stereo not given) | 0.992 | 0.8% (inactive)
